# Source: PubChem BioAssay (NCATS)
# Results filed as inconclusive are left out. Activity calls are given as the source filed them. Calls follow the shape of the full dose curve.
# Test: Validation screen for inhibitors of Lassa infection (AID 463096)
# Conditions: Lassa virus infection, cell-based; series mostly up to 46.1 µM; activity change, negative = inhibition: at the top concentration
# % is scaled to controls: 0 for no effect and ±100 for the full control effect.
row,SMILES,"activity change, negative = inhibition"
1,CC(=O)OCC(=O)[C@@]1(O)CC[C@H]2[C@@H]3CCC4=CC(=O)CC[C@]4(C)[C@H]3C(=O)C[C@@]21C,8% (inactive)
2,CNCC(O)c1ccc(O)c(O)c1 (stereo not drawn),2.72% (inactive)
3,CC(C)C(=O)c1c(C(C)C)nn2ccccc12,5.98% (inactive)
4,O=c1[nH]c(=O)n([C@H]2C[C@H](O)[C@@H](CO)O2)cc1Br,-3.79% (inactive)
5,CCN(CC)CC#CCOC(=O)C(O)(c1ccccc1)C1CCCCC1 (stereo not drawn),-15.2% (inactive)
6,Nc1ccc(S(=O)(=O)Nc2ccnn2-c2ccccc2)cc1,-1.32% (inactive)
7,O=C(O)CCCCCCCC(=O)O,-2.96% (inactive)
8,CCN1CCC[C@H]1CNC(=O)c1cc(S(N)(=O)=O)ccc1OC,30.8% (inactive)
9,CN1CCN(CC(=O)N2c3ccccc3C(=O)Nc3cccnc32)CC1,31.3% (inactive)
10,Cn1c(=O)c2[nH]cnc2n(C)c1=O,17.8% (inactive)
11,c1ccc2c(c1)CCCC2C1=NCCN1 (stereo not drawn),0.121% (inactive)
12,CC(=O)OCC1=C(C(=O)O)N2C(=O)[C@@H](NC(=O)Cc3cccs3)[C@H]2SC1,-1.92% (inactive)
13,CCn1nc(C(=O)O)c(=O)c2cc3c(cc21)OCO3,11.8% (inactive)
14,CCO/C([O-])=N/c1c[n+](N2CCOCC2)no1,26.3% (inactive)
15,CCOC(=O)C1=C(C)NC(C)=C(C(=O)OC)C1c1cccc([N+](=O)[O-])c1 (stereo not drawn),-19.7% (inactive)
16,CC(=O)Oc1cc(C(C)C)c(OCCN(C)C)cc1C,-8.11% (inactive)
17,CC1COc2c(N3CCN(C)CC3)c(F)cc3c(=O)c(C(=O)O)cn1c23 (stereo not drawn),11.9% (inactive)

row,SMILES,"activity change, negative = inhibition"
1,FC(F)(F)c1ccccc1-n1ccnc1,13.4% (inactive)
2,NC/C=C/C(=O)O,1.59% (inactive)
3,CN(C)CCOC(=O)COc1ccc(Cl)cc1,-4.64% (inactive)
4,COc1ccc(C2CNC(=O)C2)cc1OC1CCCC1 (stereo not drawn),-12.8% (inactive)
5,NCCS(=O)(=O)O,-2.5% (inactive)
6,CCN(CC)C(=O)c1ccc(O)c(OC)c1,11.3% (inactive)
7,CCC1(C)CC(=O)NC1=O (stereo not drawn),20.1% (inactive)
8,Cc1scc2c1N(C(=O)CN1CCN(C)CC1)c1ccccc1NC2=O,-7.72% (inactive)
9,C[C@]12CCC(=O)C=C1CC[C@@H]1[C@@H]2[C@@H](O)C[C@@]2(C)[C@H]1CC[C@]2(O)C(=O)COC(=O)CCC(=O)O,-1.05% (inactive)
10,CN1C(C(=O)Nc2ccccn2)=C(O)c2ccccc2S1(=O)=O,0.221% (inactive)
11,Cc1nc2c([nH]1)c(=O)n(C)c(=O)n2Cc1ccco1,-20.7% (inactive)
12,CCCNC(C)C(=O)Nc1ccccc1C (stereo not drawn),-7.81% (inactive)
13,NC(N)=NC(=O)Cc1c(Cl)cccc1Cl,-0.717% (inactive)
14,COc1ccc2cc([C@H](C)C(=O)O)ccc2c1,24.7% (inactive)
15,CO/N=C(\C(=O)N[C@@H]1C(=O)N2C(C(=O)O)=C(COC(C)=O)CS[C@H]12)c1csc(N)n1 (stereo in doubt),2.58% (inactive)
16,Cc1cnc(NC(=O)C2=C(O)c3ccccc3S(=O)(=O)N2C)s1,-6.34% (inactive)
